Screening data deposited in PubChem BioAssay by Broad Institute.
Pf Dd2 growth: P. falciparum Dd2 growth inhibition; SYBR Green, 72 h; hits give low values; activity change, % at 10 µM; hit rate 2.3% among 94,000; in the data active means activity change below about -80%; inconclusive means no clear call, values can overlap the other calls
C diff growth: inhibitors of Clostridium difficile growth; Clostridium difficile clinical isolate growth, OD600, 24 h; hits give low values; growth activity, negative = inhibition, % at 16 µg/mL (by protocol); hit rate 0.25% among 86,000; AID 1259249;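 active means mean growth activity at or below -80% and every replicate also at or below -80%; inconclusive means mean at or below -80% but some replicate above -80%; inactive means mean growth activity above -80%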;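 further: 0% = DMSO wells and -100% = levofloxacin 16 µg/mL wells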
T cruzi growth-1: inhibitors of T. cruzi proliferation; T. cruzi beta-gal in NIH3T3, GalScreen luminescence, 90 h; inhibition, % at 8.34 µM; hit rate 5.9% among 77,000;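 active means mean inhibition above about 93%, with at least 55% of replicates each passing it, limit read from the data, passing the limit was not always enough; inconclusive means only one of those two conditions holds; inactive means neither condition holds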
T cruzi growth-2: Trypanosoma cruzi proliferation inhibition. shares compounds with T cruzi growth-1. T. cruzi beta-gal in NIH3T3, GalScreen luminescence, 90 h. inhibition, % at 8.35 µM. hit rate 72% among 5,600;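 active means mean replicate inhibition above about 95% and at least 55% of replicates individually reaching it, limit read from the data; inconclusive means only one of the two criteria is met; inactive means neither criterion is met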
T cruzi growth-3: blocks T. cruzi growth in NIH3T3 host cells; inhibition, % at 2.09 µM; shares compounds with T cruzi growth-1; T. cruzi beta-gal in NIH3T3, GalScreen luminescence, 90 h; hit rate 21% among 5,600;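 active means mean inhibition above about 95%, with at least 55% of replicates also reaching it, limit read from the data; inconclusive means meets just one of the two conditions; inactive means meets neither condition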;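 further: plate controls were neutral control median for no effect and positive control median for full effect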
NIH3T3 tox: cytotoxicity in mouse NIH/3T3 fibroblasts | NIH/3T3 viability, CellTiter-Glo ATP luminescence, 90 h | cytotoxicity (signal decrease), % at 8.35 µM | hit rate 14% among 5,600 | shares compounds with T cruzi growth-1;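 active means mean signal decrease across replicates above about 35% based on untreated-well scatter, with enough replicates individually passing, limit read from the data; inconclusive means no rule stated though some were filed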;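 further: 0% = median of neutral control wells and 100% = median of positive control wells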
NIH3T3 tox 2: kills mouse NIH/3T3 fibroblasts. shares compounds with T cruzi growth-1. NIH/3T3 viability, CellTiter-Glo ATP luminescence, 90 h. inhibition, % at 24.9 µM. hit rate 56% among 5,600. AID 651744;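 active means mean loss of cell viability signal at or above a set limit, and enough replicates individually reaching it; inconclusive means meets only the mean limit or only the replicate share; inactive means meets neither condition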;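 further: 0% = median of neutral control wells and 100% = median of positive control wells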
* hit, by the source's call; ? = inconclusive; . = no result shown; ! = not confirmed by another sample. Most compounds without a hit are left out; they make up all but 6.8% or so of the library.

SMILES | Pf Dd2 growth | C diff growth | T cruzi growth-1 | T cruzi growth-2 | T cruzi growth-3 | NIH3T3 tox | NIH3T3 tox 2
C[C@H]1CN([C@@H](C)CO)C(=O)c2cc(NC(=O)Nc3ccc(F)cc3)ccc2O[C@H]1CN(C)Cc1ccc(C(=O)Nc2ccccc2N)cc1 | -71 | 4 | 51 | . | . | . | .
O=C(C1CCC1)N1CC[C@@H]2[C@@H](CO)Nc3ccc(C#Cc4ccc(F)cc4)cc3[C@@H]21 | -50 | -3 | . | . | . | . | .
Cc1ccc(S(=O)(=O)N2CC[C@@H]3[C@H](CO)Nc4ccc(Br)cc4[C@@H]32)cc1 | 29 | -19 | ? | 109* | 15 | 15 | 33*
COc1ccc(-c2cn(CC[C@@H]3CC[C@H](NC(=O)CCN4CCCCC4)[C@@H](CO)O3)nn2)cc1 | 12 | . | -23 | . | . | . | .
COc1ccccc1-c1ccc2c(c1)O[C@@H](CN(C)C(C)=O)[C@@H](C)CN([C@@H](C)CO)S2(=O)=O | 0 | 0 | . | . | . | . | .
C[C@@H]1CN([C@H](C)CO)C(=O)c2cc(NC(=O)CCCCCC(=O)Nc3ccccc3N)ccc2O[C@H]1CN(C)Cc1ccc(-c2ccccc2)cc1 | -54 | 2 | . | . | . | . | .
COc1ccccc1-c1ccc2c(c1)O[C@H](CN(C)S(=O)(=O)c1ccccc1)[C@@H](C)CN([C@@H](C)CO)S2(=O)=O | -56 | 7 | 93* | 95* | 20 | 36* | 47*
C[C@H](CO)N1C[C@H](C)[C@H](CN(C)C(=O)Nc2ccc(C(F)(F)F)cc2)OCCCC[C@H](C)Oc2ccc(N(C)C)cc2C1=O | -65 | -2 | 101* | 106* | 78 | -4 | 39*
C[C@@H]1CN([C@H](C)CO)C(=O)Cc2cc(N(C)C)ccc2O[C@@H]1CN(C)Cc1ccc(Oc2ccccc2)cc1 | 1 | 1 | 40 | . | . | . | .
C[C@H]1CCCCO[C@@H](CN(C)C(=O)Nc2ccc(C(F)(F)F)cc2)[C@@H](C)CN([C@@H](C)CO)C(=O)c2cc(NC(=O)CCC(F)(F)F)ccc2O1 | -58 | 0 | ? | 99* | 110* | 17 | 17
C[C@@H]1CCCCO[C@@H](CN(C)Cc2ccccc2)[C@H](C)CN([C@H](C)CO)C(=O)c2cc(NC(=O)Cc3ccccc3)ccc2O1 | -66 | -1 | . | . | . | . | .
CCCNC(=O)N1CC2(CN(Cc3cccc(OC)c3)C2)c2c([nH]c3cc(OC)ccc23)[C@H]1CO | -39 | -4 | . | . | . | . | .
COCC#Cc1cnc2c(c1)C(=O)N([C@@H](C)CO)C[C@@H](C)[C@H](CN(C)C(=O)c1cccc(F)c1)O2 | -1 | -6 | 27 | . | . | . | .
C[C@@H]1CN([C@H](C)CO)S(=O)(=O)c2ccc(C#Cc3ccccc3)cc2O[C@H]1CN(C)C(=O)C1CC1 | -79 | -16 | 58 | . | . | . | .
CC(=O)N1CC2(C1)[C@H](c1ccc(-c3cccc(F)c3)cc1)[C@@H](CO)N2CC1CCOCC1 | -7 | 9 | . | . | . | . | .
C[C@@H](O)C#Cc1ccc2c(c1)O[C@H](CN(C)Cc1cccnc1)[C@@H](C)CN([C@@H](C)CO)S2(=O)=O | -6 | 1 | 67 | . | . | . | .
CC=Cc1ccc2n(c1=O)C[C@H]1[C@H](CO)[C@@H](C(=O)N3CCCCC3)N(Cc3ccccc3)[C@@H]21 (mixture of isomers) | -17 | 5 | 37 | . | . | . | .
CN(C)CC#Cc1ccc([C@@H]2[C@H](CO)N3CCCCN(S(=O)(=O)c4ccccc4F)C[C@@H]23)cc1 | -48 | 3 | 103* | 110* | 8 | 13 | 76*
O=C(C[C@H]1C[C@H]2c3cc(NC(=O)Nc4ccc(C(F)(F)F)cc4)ccc3O[C@H]2[C@H](CO)O1)NC1CCCCC1 | -2 | 1 | . | . | . | . | .
COc1ccc(NC(=O)N2CC[C@@H]3[C@@H](CO)N(C)c4ccc(Br)cc4[C@@H]32)cc1 | -8 | 16 | 29 | . | . | . | .
CC(=O)N(C)C[C@H]1Oc2cc(C#Cc3cccc(F)c3)ccc2S(=O)(=O)N([C@@H](C)CO)C[C@@H]1C | -18 | 14 | 73 | . | . | . | .
C[C@@H]1CN([C@H](C)CO)S(=O)(=O)c2ccc(C#CC3CC3)cc2O[C@H]1CN(C)C(=O)c1cnccn1 | -30 | 0 | 10 | . | . | . | .
Cc1ccccc1S(=O)(=O)N1C[C@H](O)COC[C@@H]2O[C@@H](CC(=O)N3CCN(C)CC3)CC[C@H]21 | . | 0 | 1 | . | . | . | .
COc1ccc(NC(=O)N2CCCCN3[C@H](CO)[C@@H](c4ccc(C5=CCCCC5)cc4)[C@H]3C2)cc1 | -35 | 42 | 117* | 105* | 90 | 29 | 105*
COCC#Cc1ccc2c(c1)O[C@H](CN(C)S(=O)(=O)c1cccc(OC)c1)[C@@H](C)CN([C@H](C)CO)S2(=O)=O | -47 | 4 | 35 | . | . | . | .
SMILES | Pf Dd2 growth | C diff growth | T cruzi growth-1 | T cruzi growth-2 | T cruzi growth-3 | NIH3T3 tox | NIH3T3 tox 2
C[C@H](CO)N1C[C@H](C)[C@H](CN(C)Cc2ccc(Oc3ccccc3)cc2)Oc2cc(-c3ccncc3)ccc2S1(=O)=O | -75 | 28 | 124* | 101* | 104* | 64* | 64*
C[C@H]1CN([C@@H](C)CO)C(=O)c2c(c3ccccc3n2C)-c2ccccc2CO[C@@H]1CN(C)S(=O)(=O)c1cn(C)cn1 | -21 | 2 | 65 | . | . | . | .
Cc1ccccc1-c1ccc([C@@H]2[C@H]3CN(C(=O)c4cccnc4)CCCCN3[C@H]2CO)cc1 | 21 | -4 | 49 | . | . | . | .
COc1ccc(S(=O)(=O)N(C)C[C@H]2Oc3cc(C#CC4CCCCC4)ccc3S(=O)(=O)N([C@H](C)CO)C[C@H]2C)cc1 | -66 | . | 55 | . | . | . | .
CCCN(C)C[C@H]1Oc2cc(C#Cc3ccccc3F)ccc2S(=O)(=O)N([C@H](C)CO)C[C@@H]1C | -23 | 12 | 87 | . | . | . | .
COc1ccc(S(=O)(=O)Nc2ccc3c(c2)C(=O)N([C@@H](C)CO)C[C@@H](C)[C@H](CN(C)S(=O)(=O)c2ccc(F)cc2)OCCCC[C@@H](C)O3)cc1 | -12 | 3 | 108* | 114* | 65 | 11 | 23
CC(C)NC(=O)N(C)C[C@H]1OCCCC[C@@H](C)Oc2ccc(NC(=O)C3CCCCC3)cc2C(=O)N([C@H](C)CO)C[C@@H]1C | -5 | -3 | 99*! | -43 | -41 | 1 | 10
COCC(=O)N(C)C[C@H]1Oc2cc(-c3ccncc3)ccc2S(=O)(=O)N([C@H](C)CO)C[C@@H]1C | -5 | 3 | 48 | . | . | . | .
CO[C@H]1CN(C)C(=O)c2cc(NC(C)=O)ccc2OC[C@H](C)N(C(=O)CN(C)C)C[C@H]1C | 9 | -3 | . | . | . | . | .
Cc1ccccc1-c1ccc([C@@H]2[C@@H](CO)N3CCCCN(C(=O)Nc4cccc(F)c4)C[C@@H]23)cc1 | -30 | 25 | 3 | . | . | . | .
CCCC#Cc1ccc2c(c1)O[C@H](CN(C)Cc1ccncc1)[C@H](C)CN([C@H](C)CO)S2(=O)=O | -37 | 6 | 114* | 103* | 76 | 37* | ?
C[C@@H]1CCCCO[C@H](CN(C)C(=O)CCC(F)(F)F)[C@@H](C)CN([C@@H](C)CO)C(=O)c2cc(NC(=O)Cc3ccccc3)ccc2O1 | . | -9 | 81 | . | . | . | .
Cc1noc(C)c1S(=O)(=O)Nc1ccc2c(c1)CC(=O)N([C@@H](C)CO)C[C@@H](C)[C@H](CN(C)C(=O)Nc1cccc3ccccc13)O2 | -34 | -11 | 7 | . | . | . | .
